Results reported in ChEMBL document CHEMBL3988442, “University of Dundee, Small-Polar-MMV Screening Library” (2021).

Each compound was assayed against AMP-activated protein kinase, AMPK (Homo sapiens) (UniProt P54646+O43741+P54619+Q9UGJ0+Q9Y478+Q13131+Q9UGI9) (assay: AMP-dependent Kinase enzyme assay. An in vitro enzyme assay that detects ADP turnover that is directly proportional to AMPK activity. This uses naive AMPK that is activated during the assay with MK-8722). Details: 30 µM.
Assay type: functional
Set-up: scale not given: direction of the effect not stated beside the values

Row | Compound | Percent Effect [%]
1 | Cn1cc(S(=O)(=O)NCc2ccsc2)cn1 | -0.312
2 | CNS(=O)(=O)c1c(C)sc2ccccc12 | 7.5
3 | OCCC1(NCc2ccc(-n3cccn3)cc2)CCOCC1 | -4.22
4 | Cc1cc(C)cc(-n2ncc3c2CCCC3N)c1 (stereo not given) | 15.1
5 | O=C1CN(C(=O)CC2c3ccccc3CCc3ccccc32)CCN1 | 30.9
6 | CNC(=O)c1cccnc1NCc1ccc(Cn2cccn2)cc1 | -3.46
7 | c1nc(N2CCCC2)cnc1C1CCNCC1 | 11.5
8 | O=C(CCn1ccnn1)N1CCCC(n2cncn2)C1 (stereo not given) | 14.6
9 | CN(Cc1nc2ccccc2[nH]1)C(=O)CN(C)c1ccccc1 | -1.06
10 | Cc1nc2cc(C3CCOCC3)nn2c(NCC2COCCO2)c1C (stereo not given) | 1.07
11 | c1ccc(CCN2CCN(C3CCOC4(CCOCC4)C3)CC2)nc1 (stereo not given) | -2.83
12 | Cc1ccnc2c1NC(=O)CN2C(=O)CCC(F)(F)F | 1.79
13 | CCc1ccc2nc(C)cc(C(=O)N[C@@H]3CNC[C@H]3O)c2c1 | 0.636
14 | Cc1nccc(CNC(=O)NCCC(=O)N2CCCc3ccccc32)n1 | -8.67
15 | CC(C)c1nn(C)cc1CNCc1cccnc1N(C)C | 0.312
16 | CN(Cc1ncc(-c2ccccc2C(=O)O)s1)c1ncccn1 | -8.09
17 | Cc1nc(C)c(C(=O)N2CCc3c(Cl)cccc32)o1 | 1.75
18 | O=S(=O)(Nc1ccc2c(c1)OCCO2)N1CCCCC1 | 12.8
19 | CCc1c(C)nc(-n2nc(-c3cccs3)cc2N)[nH]c1=O | -6.28
20 | Cn1cc(C(=O)NCCc2ccc(OC3CCCC3)cc2)ccc1=O | 0.292
